# Screening data (PubChem BioAssay)
# D2 ag-1 = agonists of human D2 dopamine receptor (beta-arrestin). P14416. DiscoveRx PathHunter D2 beta-arrestin, luminescence, 90 min; 100% = 57 uM dopamine signal. activation, % (no concentration beside the values). 360,000 tested, 0.084% active; in the data active = activation above about 40%
# Target sequence (P14416 whole entry, looked up): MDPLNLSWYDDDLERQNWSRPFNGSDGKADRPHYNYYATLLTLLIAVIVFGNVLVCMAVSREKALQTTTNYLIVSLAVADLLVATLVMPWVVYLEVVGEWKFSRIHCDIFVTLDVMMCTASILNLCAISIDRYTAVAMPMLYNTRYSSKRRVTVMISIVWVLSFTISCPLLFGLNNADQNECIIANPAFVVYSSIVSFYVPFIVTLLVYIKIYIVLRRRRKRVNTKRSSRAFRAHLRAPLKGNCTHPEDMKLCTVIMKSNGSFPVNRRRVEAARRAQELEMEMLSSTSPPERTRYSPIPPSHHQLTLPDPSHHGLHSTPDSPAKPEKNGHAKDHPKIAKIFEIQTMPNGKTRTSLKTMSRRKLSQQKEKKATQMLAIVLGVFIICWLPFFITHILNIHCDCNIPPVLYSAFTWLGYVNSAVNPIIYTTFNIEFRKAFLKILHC
#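 DiscoveRx PathHunter D2 beta-arrestin cells (2,100/well) attached overnight, then compound-stimulated 90 min at 37 C in HBSS/10 mM HEPES/0.1% Tween-20 buffer; beta-galactosidase complementation read by luminescence after 1 h at ambient temperature. Dopamine 57 uM final (EC100) as control.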
# D2 PAM-1 = D2 dopamine receptor (human) potentiation; 340,000 tested, 0.34% active; HEK293 T-REx D2, calcium flux, EC20 dopamine potentiation; potentiation, % at 10 µM;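 active = potentiation over 3 SD above the plate norm, cut at about 30% in these data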; note: 0% is about no effect
#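 Potentiation of an EC20 dopamine calcium response measured kinetically over 180 s, after a preceding 180 s compound-only read flagging agonists. Cells: inducible Hek293 Trex D2 line, 4000/well, cultured overnight at 30 C before dye loading.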
# D2 antagonist = antagonizes the human D2 dopamine receptor; P14416; HEK293 TREx D2 cells, calcium flux, dopamine EC80; inhibition, % at 10 µM; 340,000 tested, 2% active; AID 485344; in the data active = inhibition above about 30%; inactive = below that, where a call was filed; note: 0% is about no effect
#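 Tetracycline-induced HEK293 TREx cells expressing D2 receptor forced-coupled to calcium signalling, loaded with no-wash calcium dye. Compounds added and calcium flux read 180 s, then dopamine added at EC80 and read a further 180 s.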
# D2 ag-2 = agonists of human D2 dopamine receptor | activation, % at 2 µM | HEK293 T-REx D2 cells, calcium flux agonist mode | 340,000 tested, 0.53% active | AID 485358;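 active = activation over 3 SD above normal in the single-dose calcium agonist read, cut at about 30% in these data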; note: 0% is about no effect
#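 In this primary screen, compounds producing a positive calcium signal within 180 s of addition to tetracycline-induced, force-coupled HEK293 Trex D2 cells are flagged; cells are dye-loaded with a no-wash calcium kit beforehand.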
# D2 PAM-2 = potentiates the human D2 dopamine receptor allosterically; DiscoveRx D2 beta-arrestin cells, luminescence, 90 min; 100% = 57 uM dopamine signal; potentiation, % (test concentration not listed); 360,000 tested, 0.23% active; AID 624464; in the data active = potentiation above about 50%
#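 PathHunter D2 cells, attached overnight at 37 deg C, received compound in DMSO plus dopamine at EC20 (50 nM final) for 90 min at 37 deg C. Beta-arrestin recruitment was read as luminescence after 1 h with detection reagent at ambient temperature.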
# * = called active by the depositor; ? = inconclusive; . = not tested or not shown. Rows were chosen to be rich in hits. Some 2.4% of all compounds tested hit in one or more screens of this group.
SMILES,D2 ag-1,D2 PAM-1,D2 antagonist,D2 ag-2,D2 PAM-2
O=C(NCCc1ccccc1)c1ccc(CSc2nc3ccncc3n2Cc2ccccc2)cc1,.,21.7,.,.,.
CSc1ncnc2c1ncn2CCCNCc1ccc(C)o1,-8.5,.,.,.,-3.2
O=C(COC(=O)C1=COCCO1)Nc1cc(S(=O)(=O)N2CCCCC2)ccc1Cl,-0.3,12.7,6.7,1.9,-3.8
N#Cc1ccc(Sc2ccccn2)c([N+](=O)[O-])c1,3.7,10.7,37.7*,0.2,3.0
Cc1cc(OCCN2CCCCCC2)ccc1[N+](=O)[O-],-4.8,-12.3,33.9*,0.2,-9.8
CSc1cccc(NC(=S)NCCCN2CCN(c3ccc(F)cc3)CC2)c1,-1.6,-21.3,43.0*,1.3,-13.3
COc1ccc(Br)c(C(=O)Nc2cc3c(cc2N2CCCCC2)n(C)c(=O)c(=O)n3C)c1,.,-3.2,.,-1.5,.
CC(C)c1nn2c(=O)cc(COC(=O)c3ccccc3NC(=O)c3cccc(Cl)c3)nc2s1,.,2.6,.,-0.3,.
O=C(NCc1ccc(Cl)cc1)c1cc2ccccc2o1,.,.,.,1.1,.
COc1ccc(/C=N/NC(=O)c2cc(-c3ccccc3OC)nc3ccccc23)cc1COC(C)=O,-1.9,1.0,2.1,-1.3,-33.0
CCn1nc(NC(=O)c2ccncc2)c2cc3ccc(C)cc3nc21,5.3,5.0,-6.6,0.0,12.8
Cc1cc(C(=O)OCC(=O)NNC(=O)c2cccs2)ccc1[N+](=O)[O-],1.9,11.5,-11.7,0.5,-1.6
Cc1ccc(-c2nnc(-c3ccc4c(c3)OCO4)o2)cc1,-3.2,17.3,-12.3,5.0,-10.4
COc1cc(C)nc(SCC(N)=O)n1,-1.6,.,32.5*,2.9,16.4
N/C(Cc1ccc(Cl)c(Cl)c1)=N\OC(=O)c1ccc(Br)o1,?,-10.7,1.5,1.0,60.1*
COc1ccc(NC(=O)CN(C)C(=O)c2oc3ccccc3c2C)cc1,-1.5,-3.0,31.0*,-1.0,-3.3
COc1cc(Cl)c(C)cc1NC(=O)c1ccccc1NC(=O)CN1CCN(c2ccccn2)CC1,0.2,.,.,.,7.2
O=C(NCCc1ccc(Cl)cc1)C1CCN(Cc2cc3ccccc3n2Cc2ccccc2)CC1,.,4.4,.,0.9,.
CCOC(=O)c1c(C)n(C)c2ccc(OC)c(NC(=O)CCN3CCC(Cc4ccccc4)CC3)c12,-3.1,-32.4,90.8*,0.5,-16.0
CC1CCc2nc(NC(=O)CN3CCN(Cc4ccc5c(c4)OCO5)CC3)sc2C1 (centres undefined),-0.4,-36.1,72.3*,0.3,-31.3
COc1ccc(/C=C2\SC(c3ccc(C)cc3)=NC2=O)cc1OC,-6.6,0.6,4.5,7.4,-11.3
O=C(COc1ccccc1)N/N=C/c1sc(=O)n(Cc2cccc(C(=O)O)c2)c1Cl,3.3,-4.5,44.4*,0.2,-3.7
CCOC(=O)c1[nH]c2ccccc2c1NC(=O)c1cc(OC)c(OC)c(OC)c1,-1.0,.,.,.,-3.7
O=C(CCNS(=O)(=O)c1ccc(OC(F)(F)F)cc1)NCCc1c[nH]c2ccccc12,7.0,3.0,39.7*,-0.1,7.0
COc1ccc(Cl)cc1NC(=O)CSc1nc(N2CCOCC2)nc(N2CCOCC2)n1,1.3,5.7,17.0,-0.2,-4.6
SMILES,D2 ag-1,D2 PAM-1,D2 antagonist,D2 ag-2,D2 PAM-2
CCOC(=O)c1ccc(NC(=O)CC2C(=O)N(c3cccc(OC)c3)C(=O)N2Cc2ccc(OC)cc2)cc1 (centres undefined),.,-19.2,.,-0.1,.
CC(=O)c1ccc2noc(-c3ccccc3)c2c1,?,22.1,-6.3,0.5,?
CCn1c(CC(=O)Nc2ccccc2F)nnc1SCC(=O)NC1CCCCC1,-1.8,-0.8,-17.8,2.4,-3.5
Cc1ccccc1C(=O)NNC(=S)NC(=O)c1ccc(Cl)cc1Cl,-3.4,-14.7,30.9*,46.3*,-12.3
CC(C(=O)N1CCc2ccccc21)N(C)CC(=O)Nc1cccc(F)c1 (centres undefined),-1.8,-22.0,38.9*,5.0,-34.0
CCOC(=O)c1c(C)[nH]c(N=Nc2ccccc2)c1C,-4.2,4.8,67.1*,-0.5,-12.9
CN(CC(=O)Nc1ccc(S(=O)(=O)N2CCCC2)cc1)Cc1ccc(Cl)cc1Cl,?,5.6,11.7,0.3,63.8*
O=C1CC(c2nc(-c3ccc(Cl)cc3)no2)CN1c1ccc2c(c1)OCCO2 (centres undefined),.,-9.0,.,1.1,.
N#CCSc1ncccc1-c1nc2ccccc2[nH]1,-1.4,36.7*,14.0,0.8,-4.0
COc1ccc(C2OC[C@H]3O[C@H](O)[C@H](NC(C)=O)[C@@H](O)[C@@H]3O2)cc1 (some centres undefined),6.7,1.4,52.9*,2.2,8.3
